The target of experiment [1] is Nucleoli Translocation, AR (gene 367) (UniProt P10275). Put plainly: UPITT_HCI_U2OS_AR_TIF2_Nucleoli_Antagonist: University of Pittsburgh U2OS Androgen Receptor-Transcriptional Intermediary Factor 2 (AR-TIF2) Antagonism High Content Imaging Assay for Nucleoli Translocation (AID 2283997; active = hit-call score of the fitted dose curve at least 0.9, where 1 is the maximum). In outline: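 An antagonist-mode imaging screen: engineered U2OS (AR-RFP, TIF2-GFP) exposed to 20 uM compound, 0.2% DMSO. Activity reflects nucleolar red fluorescence change relative to DHT baseline.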
Chain of Nucleoli Translocation, AR (gene 367) (P10275 whole entry, looked up): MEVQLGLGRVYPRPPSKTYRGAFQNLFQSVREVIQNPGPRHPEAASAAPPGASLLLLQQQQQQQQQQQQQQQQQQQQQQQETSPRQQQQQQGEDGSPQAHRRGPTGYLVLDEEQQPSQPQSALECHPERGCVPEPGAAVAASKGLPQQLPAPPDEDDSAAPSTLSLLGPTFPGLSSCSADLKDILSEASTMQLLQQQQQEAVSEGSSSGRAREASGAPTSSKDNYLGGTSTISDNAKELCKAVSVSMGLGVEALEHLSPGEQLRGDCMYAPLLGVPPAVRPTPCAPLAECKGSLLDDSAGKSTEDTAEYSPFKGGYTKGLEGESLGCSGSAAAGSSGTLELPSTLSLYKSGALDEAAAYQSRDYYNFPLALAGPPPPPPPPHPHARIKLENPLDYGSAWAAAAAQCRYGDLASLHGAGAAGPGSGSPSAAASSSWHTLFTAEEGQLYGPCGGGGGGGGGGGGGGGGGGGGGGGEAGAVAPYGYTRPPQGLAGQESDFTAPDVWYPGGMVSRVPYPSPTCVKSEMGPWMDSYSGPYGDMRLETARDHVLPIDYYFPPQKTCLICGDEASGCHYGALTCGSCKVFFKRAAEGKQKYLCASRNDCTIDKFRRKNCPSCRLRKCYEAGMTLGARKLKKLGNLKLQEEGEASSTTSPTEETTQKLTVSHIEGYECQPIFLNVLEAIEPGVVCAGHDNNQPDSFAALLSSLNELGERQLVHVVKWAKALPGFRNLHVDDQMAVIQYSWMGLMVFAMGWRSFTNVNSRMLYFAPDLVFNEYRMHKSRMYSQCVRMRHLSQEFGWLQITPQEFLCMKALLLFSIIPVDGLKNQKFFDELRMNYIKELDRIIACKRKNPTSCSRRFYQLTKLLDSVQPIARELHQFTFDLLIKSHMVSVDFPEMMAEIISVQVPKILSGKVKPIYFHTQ

Experiment [2] has the same target. Put plainly: UPITT_HCI_U2OS_AR_TIF2_Nucleoli_Agonist: University of Pittsburgh U2OS Androgen Receptor-Transcriptional Intermediary Factor 2 (AR-TIF2) Agonism High Content Imaging Assay for Nucleoli Translocation (AID 2283998; active = hit-call score of the fitted dose curve at least 0.9, where 1 is the maximum). The gist of the method:
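RFP-AR / GFP-TIF2 cells; cpds diluted in serum-free medium; single-point screen 20 uM final (0.2% DMSO), actives confirmed in triplicate; conc-response 0.195–50 uM final (0.5% DMSO). Readout: nucleolar red fluorescence, positive direction vs DMSO.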

In experiment [3] the target is Ratio of Nucleoli Translocation and Cytoplasm, AR (gene 367) (UniProt P10275). Put plainly: UPITT_HCI_U2OS_AR_TIF2_Nucleoli_Cytoplasm_Ratio_Antagonist: University of Pittsburgh U2OS Androgen Receptor-Transcriptional Intermediary Factor 2 (AR-TIF2) Antagonism High Content Imaging Assay for Ratio of Nucleoli Translocation and Cytoplasm (AID 2283999; active = hit-call score of the fitted dose curve at least 0.9, where 1 is the maximum;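 also: antagonists lower the DHT-driven ratio of nucleolar to cytoplasmic red signal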). In outline: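 Compounds were added to U2OS cells carrying red-fluorescent AR and green-fluorescent TIF2, first at 20 uM, with hits confirmed in triplicate and titrated from 0.195 to 50 uM. Nucleolar versus cytoplasmic AR-RFP fluorescence was then quantified by imaging, with analysis relative to DHT.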
Chain of Ratio of Nucleoli Translocation and Cytoplasm, AR (gene 367) (P10275 whole entry, looked up): as above

Experiment [4] has the same target. Briefly: UPITT_HCI_U2OS_AR_TIF2_Nucleoli_Cytoplasm_Ratio_Agonist: University of Pittsburgh U2OS Androgen Receptor-Transcriptional Intermediary Factor 2 (AR-TIF2) Agonism High Content Imaging Assay for Ratio of Nucleoli Translocation and Cytoplasm (AID 2284000; active = hit-call score of the fitted dose curve at least 0.9, where 1 is the maximum;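 also: hits raise the red nucleolar to cytoplasm ratio above vehicle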). The gist of the method: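 Primary screen at 20 uM final (0.2% DMSO), then triplicate confirmation and dose-response from 0.195 to 50 uM final (0.5% DMSO). Cells: U2OS with AR-RFP and TIF2-GFP. Endpoint is the nucleoli/cytoplasm red-fluorescence ratio, gain-of-signal vs DMSO.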

Experiment [5] can be described thus: CCTE_Simmons_MITO_basal_resp_rate: CCTE's HepG2 Seahorse XF Respirometric Screening Assay at Basal Respiratory State, Simmons Lab (AID 2284001). The settings on record: actives raise or lower the signal. The gist of the method: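 Readout is oxygen consumption rate after test compound injection, measured by Seahorse XF in HepG2 cells. Seven concentrations from 125 nM up to 100 uM final are tested, and activity in either direction is fitted against DMSO.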

Experiment [6] in a line: CCTE_Simmons_MITO_max_resp_rate: CCTE's HepG2 Seahorse XF Respirometric Screening Assay at Maximal Respiratory State [uncoupled], Simmons Lab (AID 2284002). The settings on record: actives raise or lower the signal. The gist of the method: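 HepG2, Seahorse XF96, maximal OCR post-FCCP. Cpd 125 nM–100 uM final (7 conc), n=3 biological. Kinetic reads every 6 min (3 min mix/3 min measure) over 72 min; fit bidirectional vs DMSO.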

The nature of experiment [7]: CCTE_Simmons_MITO_inhib_resp_rate: CCTE's HepG2 Seahorse XF Respirometric Screening Assay at Inhibited Respiratory State [full ETC block], Simmons Lab (AID 2284006). The settings on record: actives raise or lower the signal. In outline:
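Seahorse respirometry, HepG2, 72 min total, 6-min mix/measure cycles. Cpd 125 nM–100 uM final ×7, n=3 biological. Sequential FCCP, rotenone/antimycin A; inhibited-respiration OCR, bidirectional fit vs DMSO.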

Experiment [8] in a line: CCTE_Simmons_MITO_viability: CellTiter-Glo Viability Assessment for CCTE's HepG2 Seahorse XF Respirometric Screening Assay [post-hoc], Simmons Lab (AID 2284007; active = hit-call score of the fitted dose curve at least 0.9, where 1 is the maximum;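 as to AC50: cells exposed to chemical for 90 min before the ATP read; actives lower ATP signal relative to DMSO baseline meaning reduced viability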). In outline:
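Cytotoxicity readout: ATP quantitation via luciferase in HepG2 cells treated 90 min with seven titrated concentrations (125 nM to 100 uM, final). Curves fitted relative to DMSO negative control, three biological replicates per concentration.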
(In general: ATP-based viability assays read luminescence as a measure of living cells.)

Experiment [9] in a line: CCTE_Harrill_HTTr_Apoptosis_MCF7: CCTE's 6-hour Apoptosis Assessment for the High-Throughput Transcriptomics (HTTr) Platform, in MCF-7 cells cultured in DMEM + 10% fetal bovine serum, Harrill Lab (AID 2284011). The gist of the method:
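Read-out: CellEvent Caspase 3/7 Green signal by high content imaging, gain-of-signal indicating apoptosis. MCF-7 cells, DMEM + 10% FBS, eight-point dilution series, 6 h exposure. Curves fitted bidirectionally relative to DMSO negative control.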

A short description of experiment [10]: CCTE_Harrill_HTTr_CellCount_MCF7: CCTE's Cell Proliferation Assessment for the High-Throughput Transcriptomics (HTTr) Platform, Harrill Lab (AID 2284012; active = hit-call score of the fitted dose curve at least 0.9, where 1 is the maximum;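 also: cells exposed to compound for six hours; intended direction is loss of nuclei count meaning fewer cells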). In outline: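 Cell count served as viability reporter: loss of Hoechst-stained nuclei, counted by high content imaging, marks decreased growth or survival. Exposure was 6 h in MCF-7 cells across eight concentrations, with DMSO as baseline.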

Experiment [11] is described as follows: CCTE_Shafer_MEA_acute_spike_number: CCTE's Neural Acute Assay for Total Number of Spikes, Shafer Lab (AID 2284008).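 As to AC50: curve fitted for decrease in spike count so AC50 reflects inhibitors.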 In outline: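 Rat cortical cultures, DIV 13/15, 37 C. 40 min baseline rec, cpd 0.03-40 uM, 40 min post-dose rec. Band-pass 300-5000 Hz, spike threshold 8x rms; % change in spike count per well, DMSO neg ctrl, loss-of-signal fit.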
A short description of experiment [12]: CCTE_Shafer_MEA_acute_firing_rate_mean: CCTE's Neural Acute Assay for Mean Firing Rate, Shafer Lab (AID 2284009).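 Also: analyzed for loss of signal so actives lower firing rate relative to DMSO.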 In outline: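 Spontaneous spiking of primary rat cortical networks, DIV 13/15, 37 C. Compound 0.03-40 uM, n ≥3 wells; 40 min baseline vs 40 min treated. Endpoint fitted in loss-of-signal direction against DMSO.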
Experiment [13] in a line: CCTE_Shafer_MEA_acute_burst_number: CCTE's Neural Acute Assay for Single-Electrode Bursts, Shafer Lab (AID 2284013). The gist of the method: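 Burst totals were derived with adaptive spike detection (8x rms threshold) on filtered signals from rat cortical cultures; change relative to pre-treatment baseline after 40-min compound exposure (0.03-40 uM) was fitted in the negative direction against DMSO.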

The nature of experiment [14]: CCTE_Harrill_HTTr_Apoptosis_DMEM_6hr: (Pilot) CCTE's 6-hour Apoptosis Assessment for the High-Throughput Transcriptomics (HTTr) Platform, in MCF-7 cells cultured in DMEM + 10% fetal bovine serum, Harrill Lab (AID 2283981). The gist of the method:
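MCF-7 cells grown in DMEM + 10% FBS were exposed for 6 hours to an eight-point dilution series. CellEvent Caspase 3/7 Green signal was imaged; activity fitted bidirectionally against DMSO.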

Experiment [15] can be described thus: CCTE_Harrill_HTTr_Apoptosis_DMEM_12hr: (Pilot) CCTE's 12-hour Apoptosis Assessment for the High-Throughput Transcriptomics (HTTr) Platform, in MCF-7 cells cultured in DMEM + 10% fetal bovine serum, Harrill Lab (AID 2283982). In outline:
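Caspase-3/7 activity was measured by high-content imaging (CellEvent Caspase 3/7 Green) after a 12-hour exposure of MCF-7 cells grown in DMEM with 10% FBS. Eight-point concentration series, fitted bidirectionally against vehicle.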

Experiment [16] in a line: CCTE_Harrill_HTTr_Apoptosis_DMEM_24hr: (Pilot) CCTE's 24-hour Apoptosis Assessment for the High-Throughput Transcriptomics (HTTr) Platform, in MCF-7 cells cultured in DMEM + 10% fetal bovine serum, Harrill Lab (AID 2283983). The gist of the method:
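Caspase-3/7 activity read by high-content imaging (CellEvent Green reagent) 24 h after dosing. MCF-7 cells grown in DMEM with 10% FBS received an eight-point concentration series; fits were bidirectional versus DMSO.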

Experiment [17] is described as follows: CCTE_Harrill_HTTr_Apoptosis_PRF_DMEM_6hr: (Pilot) CCTE's 6-hour Apoptosis Assessment for the High-Throughput Transcriptomics (HTTr) Platform, in MCF-7 cells cultured phenol red-free DMEM + 10% charcoal-stripped fetal bovine serum, Harrill Lab (AID 2283984). In outline: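 Caspase-3/7 activity (CellEvent Green) read by high-content imaging 6 h after dosing, eight concentrations. Cells: MCF-7, phenol red-free DMEM with 10% charcoal-stripped serum. Curves fit both directions against DMSO.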

A short description of experiment [18]: CCTE_Harrill_HTTr_Apoptosis_PRF_DMEM_24hr: (Pilot) CCTE's 24-hour Apoptosis Assessment for the High-Throughput Transcriptomics (HTTr) Platform, in MCF-7 cells cultured in phenol red-free DMEM + 10% charcoal-stripped fetal bovine serum, Harrill Lab (AID 2283986). In outline: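 Eight concentrations tested for 24 h on MCF-7 grown in charcoal-stripped serum, phenol red-free DMEM. High content imaging of CellEvent Caspase 3/7 Green signal gives apoptosis read-out, fitted both ways relative to DMSO.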

Experiment [19] can be described thus: CCTE_Harrill_HTTr_Viability_MCF7: CCTE's 6-hour Cell Viability Assessment for the High-Throughput Transcriptomics (HTTr) Platform, in MCF-7 cells cultured in DMEM + 10% fetal bovine serum, Harrill Lab (AID 2284010). The gist of the method:
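Read-out is propidium iodide gain of signal by high-content imaging, reflecting membrane integrity loss. Measurements are taken 6 h after dosing, eight concentrations per chemical, with DMSO serving as baseline for bidirectional curve fitting.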

Structures are written as SMILES. Results filed as inconclusive are left out. The source made the active and inactive calls. The calls were made as follows, unless noted: active = hit-call score of the fitted dose curve at least 0.9, where 1 is the maximum; inactive = score below 0.9.

For `CCN(CC)C(=S)SSC(=S)N(CC)CC`, the half-maximal activity concentration (AC50) was 19.8 µM (active) in experiment [1], 50 µM (active) in [2], 11.7 µM (active) in experiment [3] and 64.4 µM (active) in experiment [4]. For the same molecule, the result in experiment [5], in [6], in [7], in experiment [8], in experiment [9] and in experiment [10] was inactive.
Regarding `CCc1ccc(O)c(C(C)(C)C)c1`, the call in experiment [5], in experiment [6], in experiment [7], in [8], in experiment [9] and in experiment [10] was inactive. For the same molecule, the AC50 was 0.679 µM (active) in [11], 0.672 µM (active) in experiment [12] and 1.03 µM (active) in experiment [13].
As for `Cc1ncc([C@@H](CCCCCCc2ccc3c(n2)NCCC3)CC(=O)O)cn1`, the molecule was classed as inactive in experiment [11], in [12] and in experiment [13]. The AC50 in [9] was 1.6 µM (active); in experiment [10] it was 0.321 µM (active).
For the molecule `O=C1CN(N=Cc2ccc([N+](=O)[O-])o2)C(=O)N1`, the result in experiment [5], in experiment [8], in experiment [9] and in experiment [10] was inactive. The AC50 in [6] was 12.7 µM (active); in [7], 46.8 µM (active).
In the case of `CCCCC(CC)C(=O)OCCOCCOCCOC(=O)C(CC)CCCC` (configuration not stated), the result in experiment [1], in [2], in experiment [3], in [4], in [11] and in experiment [12] was inactive. The outcome in [9], in experiment [10] and in experiment [13] was inactive.
`CC(C)C(=O)Nc1ccc([N+](=O)[O-])c(C(F)(F)F)c1`: the result in [14], in experiment [15], in experiment [16], in experiment [17], in [18] and in [9] was inactive. For the same molecule, the call in [10] and in [13] was inactive. Further, the concentration at half-maximal activity (AC50) in experiment [11] is 5.06 µM (active); in experiment [12] it was 5.21 µM (active).
Take `CCCCCCOC(=O)CC(CC(=O)OCCCCCC)(OC(=O)CCC)C(=O)OCCCCCC`: the result in experiment [1], in experiment [2], in experiment [4], in [19], in [9] and in experiment [10] was inactive.
As to `CCCc1ccccc1`, the call in experiment [11], in experiment [12] and in experiment [13] was inactive.
With `OC(CCl)CCl`, the molecule was called inactive in experiment [11], in experiment [12], in experiment [9], in experiment [10] and in experiment [13].
As to `CCCCCCCC/C=C\CCCCCCCC(=O)OC[C@@H](O)[C@H]1OC[C@H](O)[C@H]1O`, the molecule was called inactive in [11], in [12], in [19], in experiment [9], in experiment [10] and in [13].
Turning to `CCOc1ccc2[nH]cc(C(=O)NCc3ccccc3)c(=O)c2n1`, the call in experiment [5], in experiment [6], in experiment [7], in experiment [8], in experiment [19] and in [9] was inactive. In experiment [10], the result was inactive.
On to `C=CCc1cc(S(=O)(=O)c2ccc(O)c(CC=C)c2)ccc1O`, for which the values for the AC50 in [2], in experiment [5] and in experiment [6] were 84 µM (active), 12.3 µM (active) and 8.67 µM (active), respectively. Also, the outcome in experiment [3], in [4], in experiment [7], in experiment [8], in experiment [11] and in experiment [12] was inactive. The outcome in experiment [19], in [9] and in experiment [13] was inactive.
On to `c1ccc2cc3ccccc3cc2c1`, for which the AC50 in experiment [11] was 0.003 µM (active); in experiment [12], 0.003 µM (active); in [13], 0.0075 µM (active). In addition, in experiment [9], the outcome was inactive.
For the molecule `O=C(O)c1cccc(C[C@@H]2COc3ccc(OCc4nc5cc(F)ccc5s4)cc3[C@@H]2O)c1`, the outcome in experiment [5], in [7], in [8] and in [9] was inactive. Also, the concentration at half-maximal activity (AC50) in experiment [6] is 25 µM (active).
As to `CC(C)c1nnc2ccc(-c3ocnc3-c3cc(F)ccc3F)cn12`, the concentration at half-maximal activity (AC50) in experiment [5] was 25.6 µM (active); in experiment [6] it was 76.2 µM (active); in experiment [8], 50 µM (active). Further, the molecule was called inactive in experiment [7] and in experiment [9].

One may read the AC50 as the concentration at which the activity in the assay is half-maximal.
